Here are results for 25 molecules from PubChem BioAssay AID781 (Emory University Molecular Libraries Screening Center, 2007).

One may read the inhibition as the relative decrease from the control value, in per cent.

Among all 220,000 compounds or so, about 1,600 (0.73%) were called active. The full list was thinned out, with actives kept by preference. A number with no mark means an inactive call.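 How the source made its calls: active means inhibition above about 70% (limit read from the data); inactive means the rest.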

14-3-3 protein zeta/delta (Bos taurus), sequence (P63103 whole entry, looked up): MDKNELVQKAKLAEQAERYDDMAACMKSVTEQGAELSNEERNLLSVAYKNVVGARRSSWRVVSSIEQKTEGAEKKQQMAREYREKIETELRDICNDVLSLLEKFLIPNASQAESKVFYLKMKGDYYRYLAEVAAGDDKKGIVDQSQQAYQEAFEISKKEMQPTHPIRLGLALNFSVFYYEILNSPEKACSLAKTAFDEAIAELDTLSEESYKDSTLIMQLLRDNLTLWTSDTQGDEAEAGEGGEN

The assay addresses 14-3-3 protein zeta/delta (Bos taurus) (UniProt P63103). As to the kind of experiment: inhibitors of 14-3-3 zeta/Bad binding, primary screen, biochemical, TR-FRET, bovine 14-3-3 zeta (AID 781).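 Further: 0% = full 14-3-3 plus peptide FRET controls and 100% = background without 14-3-3.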 To be noted: TR-FRET 14-3-3zeta/Dy647-pBad peptide displacement, 1 h; at 21.7 µM; active compounds read high. (In general: In TR-FRET formats the signal depends on donor and acceptor labels being close together.)
Consider `CCC1(C)CC(CCNCc2ccc(N(C)C)cc2)(c2ccc(F)cc2)CCO1` (stereo not given), for which the inhibition is -2.86%.
`Fc1ccc(C2N3CCCN23)cc1` (stereo not given): the inhibition is -6.34%.
As for `Fc1cccc(F)c1CN1CCN(Cc2c(F)cccc2F)CC1`, the figure is -4.69%.
As for `Cc1ccsc1C(=O)C1CCCN(Cc2ccc(O)cc2)C1` (stereo not given), the figure is -11.4%.
Next, `Cc1ccc(CN2CCCC(C(=O)c3ccc4c(c3)OCO4)C2)cc1C` (stereo not given): -6.26%; `CN1CCN(Cc2ccc(OC(F)(F)F)cc2)CC1`: 78.5% (active); `CC(C)CN1CCN(Cc2ccccc2C(F)(F)F)CC1CCO` (stereo not given): -9.76%.
For `CC(C)Oc1cccc(C(=O)C2CCCN(C3CCOCC3)C2)c1` (stereo not given), the inhibition is -13%.
Next, `CN1CCN(Cc2ccccc2C(F)(F)F)CC1`: 70.1% (active).
Next, `COC(=O)N1C(c2ccccc2)C1c1ccccc1` (stereo not given): -6.04%; `CCCCC(=O)N/N=C/c1c(O)n(CCC2=CCCCC2)c(=O)[nH]c1=O`: -15.6%.
As for `COc1ccccc1CN1CCN(C(=O)Cc2ccccc2)CC1`, the figure is 75.5% (active); as for `O=C1NC(=O)N(CCc2ccc(F)cc2)C(=O)/C1=C/C=C/c1ccccc1`, 4.29%.
In the case of `Fc1ccc(N2CCN(Cc3ccc4c(c3)OCO4)CC2)cc1`, the inhibition was 70.2% (active).
Next, `O=C(COc1ccc2ccccc2c1)N1CCN(Cc2ccncc2)CC1`: 87.2% (active); `CC(C)c1ccc(OCC(=O)N2CCN(C)CC2)c(Br)c1`: 3.12%; `O=C(Cc1ccccc1[N+](=O)[O-])N1CCN(Cc2ccc3c(c2)OCO3)CC1`: -4.2%.
On to `CN1CCN(C(=O)COc2ccc(C(C)(C)C)cc2Br)CC1`, for which the inhibition was -3.25%.
As for `O=C(Cc1ccccc1)N1CCN(C2CCCCCC2)CC1`, the figure is 27.6%; as for `c1cc2c(cc1[C@H]1OC[C@H]3[C@@H]1CO[C@@H]3c1ccc3c(c1)OCO3)OCO2`, -2.89%.
As for `O=c1[nH]c(=O)n(-c2ccccc2)c(O)c1C=NC12CN3CN(CN(C3)C1)C2`, the figure is -5.55%.
In the case of `COc1ccc(CN2CCN(c3ccccc3F)CC2)c(OC)c1`, the inhibition is 52.2%.
As for `Cc1ccc(-n2c(O)c(C=NCC3CCCO3)c(=O)[nH]c2=O)c(C)c1` (stereo not given), the figure is 5.29%; as for `O=c1[nH]c(=O)n(CCc2ccc(F)cc2)c(O)c1/C=N/N1CCCCC1`, -6.68%.
As for `Cc1cc(N2C(=O)C3CCCN3C2c2ccc(Cl)c(Cl)c2)no1` (stereo not given), the figure is 5.89%.
